Compound activity (PubChem)
GASC-1 inh: inhibitors of GASC-1 histone demethylase, primary screen, biochemical, fluorescence, DELFIA europium. Lysine-specific demethylase 4C (Homo sapiens), Q9H3R0. GST-JMJD2C(1-420) H3K9me3 demethylation. inhibition, % at 2.35 µM. actives 0.069% (n = 330,000). AID 2099, 2009;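 active = more than half of a compound's replicate wells show inhibition beyond 50%, single wells judged on their own value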;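 also: signal counts dimethyl H3K9 product captured on neutravidin plate; 0% = median of DMSO wells and 100% = 0.3 times that DMSO median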
GRK2 inh: compounds blocking aptamer binding on GRK2 – biochemical, human GRK2, bead flow cytometry, HTS, primary screen. FAM-aptamer displacement from GRK2. inhibition of aptamer binding, % at 10 µM. actives 0.59% (n = 330,000). AID 488847, 2010;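 active = inhibition of aptamer binding above 40%, roughly 3 SD of noise, on plates passing a quality check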;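 also: median bead fluorescence of bound FAM aptamer so fluorescent compounds give negative values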
PREPL inh: PREPL enzyme inhibitors, primary screen, biochemical, fluorescence polarization. recombinant PREPL, fluorescence polarization activity-based probe. inhibition, % at 5.96 µM. AID 2751, 2010. actives 0.68% (n = 320,000); in the data active = inhibition above about 43%;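 also: 0% = enzyme with DMSO and 100% = wells lacking enzyme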
VLA-4 inh: inhibition in human VLA-4 binding assay, primary screen, VLA-4 allosteric modulator project, MLPCN library, flow cytometry, VLA-4 expressing cells | Integrin alpha-4 (Homo sapiens), P13612 | ligand binding flow cytometry | inhibition, % (about 7 µM as worked out from the volumes in the protocol) | actives 0.2% (n = 330,000) | AID 2557, 2010; in the data active = inhibition above about 50%
DSG3 Ab inh: inhibitors of pemphigus antibody binding to DSG3, primary screen, biochemical, bead-based, flow cytometry, scFv-GFP; Desmoglein-3 (Homo sapiens), P32926; DSG3-coupled beads, scFv-anti-DSG3-GFP binding; hits give low values; binding (percent of control), % at 10 µM; actives 0.48% (n = 310,000);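 active = binding more than 3 SD below its plate's average and above zero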;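 also: hits lower antibody fragment binding to DSG3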
VLA-4 allo CP: retest of VLA-4 allosteric modulators, confirmation, cell-based, cherry-picked plates, U937, HUTS-21 LIBS antibody; shares compounds with VLA-4 inh; U937 cells, HUTS-21 LIBS mAb binding, flow cytometry; LDV ligand present at threefold Kd; inhibition, % at 6.7 µM; actives 2% (n = 1,300); AID 2813, 2010; in the data active = inhibition above about 40%;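 also: 0% = ligand without compound and 100% = no ligand background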
* marks the source's active call; other numbers are inactive results; i = inactive; u = inconclusive; x = no result given. Only some compounds are listed: those with a hit (about 1.6% of all), similar ones and a draw of the others.

SMILES | GASC-1 inh | GRK2 inh | PREPL inh | VLA-4 inh | DSG3 Ab inh | VLA-4 allo CP
COc1ccc(-n2nnnc2-c2cnc3cc4c(cc3c2C)OCO4)cc1 | -3 | 3 | 7 | 12 | u | x
O=C(NCc1ccccc1)C1CCCC1 | -31 | 2 | 14 | 2 | x | x
CC1(C)NC(=O)N(CC(O)CN2C(=O)NC(C)(C)C2=O)C1=O | 11 | 1 | 14 | -19 | 97 | x
Cn1c(Sc2nc3ccccc3n2C)nc2ccccc21 | -8 | 0 | 1 | 68* | x | 6
CC(C)(C)NC(=O)Cn1c(=O)oc2ccc(Cl)cc21 | 8 | 1 | 2 | 55* | 102 | -1
CCc1ccc(OCc2nnc(SCC(=O)N3CCOCC3)o2)cc1 | -6 | 2 | 7 | 0 | 97 | x
O=C(OCc1ccc([N+](=O)[O-])cc1)c1cc(=O)c2ccccc2o1 | 109 | 2 | 5 | -5 | x | x
COC(=O)c1c(NC(=O)C2c3ccccc3Oc3ccccc32)sc(C)c1C | -1 | 0 | 10 | 10 | x | 8
CCn1c(O)c(/C=C2\C=Nc3ccccc32)sc1=O | 1 | 0 | -3 | 44 | 101 | -11
CCCc1cc(=O)n2[nH]c(-c3ccc(Cl)cc3)cc2n1 | -3 | 0 | 13 | 29 | 114 | x
COC(=O)c1cc(CNC(=O)C(C)NS(=O)(=O)c2ccc(C)c(C)c2)ccc1OC (stereo not drawn) | 2 | 2 | -3 | 3 | u | 0
COc1ccc(NS(=O)(=O)c2ccc(Cl)c(N)c2)cc1Br | 30 | 0 | -6 | 4 | 105 | -4
O=C(c1cccc(NC2=NC3CS(=O)(=O)CC3S2)c1)N1CCN(c2cccc(Cl)c2)CC1 (stereo not drawn) | 2 | 0 | 10 | 10 | 102 | i
Cc1cc(/C=C2/NC(=O)N(c3ccccc3)C2=O)c(C)n1-c1cccnc1 | 1 | 13 | 5 | 43 | 101 | -11
O=C1CC(c2ccco2)CC(O)=C1C=NCC1CCNCC1 (stereo not drawn) | 16 | 0 | 8 | 92* | 96 | 1
S=C1Nc2ccccc2CS1 | x | x | x | x | 103 | x
O=C(COc1ccccc1)NCc1nnc2c3ccccc3c(-c3ccccc3)nn12 | -5 | 4 | -21 | 56* | 97 | 1
CC(=O)c1ccccc1NS(=O)(=O)c1ccc2c(c1)CC(=O)N2 | 1 | 13 | 18 | 7 | 99 | 2
CCOc1cccc(-c2nc3cc(C)ccc3o2)c1 | -14 | 2 | -4 | 9 | 105 | x
CC1CCN(S(=O)(=O)c2cn(CC(=O)Nc3cccc(C#N)c3)cn2)CC1 | 3 | 0 | 1 | 25 | x | x
O=C(NCc1ccccc1)C1CCCN(C(=O)Nc2ccccc2)C1 (stereo not drawn) | -3 | 4 | -3 | 75* | 100 | 0
CN(C)c1ccc(C(=O)OCC(=O)Nc2ccc(S(N)(=O)=O)cc2)cc1 | 8 | 3 | 7 | 1 | 106 | 2
O=C(COC(=O)c1ccccc1Br)NCC1CCCCC1 | 9 | 3 | 29 | 1 | x | -22
CC(=O)Nc1nc(C)c(CCC2OCCO2)c(=O)[nH]1 | 4 | 2 | 4 | -6 | 97 | x
Cc1cc(Cl)c(S(=O)(=O)N2CCCC2)cc1OCC(=O)NC1CCCCC1 | -12 | 1 | -3 | 68* | 103 | 6
Cc1ccc(S(=O)(=O)CCc2nc3ccccc3s2)cc1C | -2 | 1 | -36 | 10 | 105 | x
CCCc1ccc(OCc2ccc(C(=O)NCc3cccnc3)o2)c(OC)c1 | -21 | 4 | -9 | 56* | 103 | 8
O=C(c1ccc(Cl)c(NC2=NC3CS(=O)(=O)CC3S2)c1)N1CCN(c2ccc(F)cc2)CC1 (stereo not drawn) | -5 | 0 | 27 | 15 | 104 | 0
